# In the library only some 7.4% were active in any assay of this set; here they are far more common.
# SMN2 splice up: SMN2 splice variant enhancement; HEK293 SMN2-luciferase splicing reporter, luminescence, 30-36 h; Potency, µM (titrated, usually from 46.1 µM), without a hit: at the highest dose activity change, positive = activation, most hits filed as activators; 210,000 compounds, 2.8% hits; AID 1458; note: % of control where 0% means no effect; nearly all actives have a fitted effect of over 55% in size
#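 HEK293 cells carry an SMN2 […]–luciferase reporter in which exon 7 inclusion puts luciferase in frame. Cells were plated 10-12 h before compound addition, then incubated 30-36 h at 37C. ONE-Glo luminescence was read; sodium butyrate at 4.5 mM final served as control.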
# Rab9 promoter act: Rab9 promoter activation; Huh7 Rab9 promoter-luciferase reporter, luminescence, 24 h; 320,000 compounds, 2.8% hits; Potency, µM (titrated, usually from 9.22 µM), for the others: at the top dose activation, negative = inhibition, usual class: activators; AID 485297; note: % of control where 0% means no effect; nearly all actives have a fitted effect of over 60% in size
#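 Huh7 reporter line, Rab9 promoter upstream of luciferase. Compound exposure 24 h at 37 °C in reduced-serum medium with 10% FBS. Read-out: luminescence.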
# ELG1 genotoxic: genotoxicity induction in ELG1-luciferase HEK293T cells; HEK293T ELG1-luciferase reporter, luminescence, 16 h; Potency, µM (doses to about 46 µM), for the others: top-dose activity change, positive = activation, actives largely listed as activators; 330,000 compounds, 1.3% hits; AID 504466; note: % of control where 0% means no effect; nearly all actives have a fitted effect of over 60% in size
#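 HEK293T cells expressing luciferase-tagged ELG1 were exposed to compound or DMSO vehicle for 16 hr at 37 °C and 5% CO2. Luciferase activity was then measured with ONE-Glo after 30 min at room temperature.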
# NPC1 prom act: activates the NPC1 promoter | Huh7 NPC1 promoter luciferase reporter, 24 h | 320,000 compounds, 2.4% hits | Potency, µM (highest dose often 9.22 µM), inactives show top-dose activation, usual class: activators | AID 485313; note: % of control where 0% means no effect; nearly all actives have a fitted effect of over 60% in size
#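 Huh7 cells stably carrying NPC1 promoter–luciferase, plated in Opti-MEM with 10% FBS for 2 h, were exposed to compound in DMSO for 24 h at 37 °C; luciferase reagent was added for 10 min and luminescence read.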
# Luc counter: blocks Kinase-Glo luciferase, a counter-screen artifact; AID 1379; Q27757; Potency, µM (highest dose often 38.3 µM), for the others: at the top dose activity change, negative = inhibition, usual class: inhibitors; Kinase-Glo luciferase, ATP luminescence, 8 min; 200,000 compounds, 0.28% hits; note: % is set by controls: 0 for no effect and ±100 for the full control effect; nearly all actives have a fitted effect of over 60% in size
#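 Inhibition of Kinase-Glo luciferase light generation was assessed at 10 uM ATP in pH 7.2 imidazole buffer, with luminescence measured after eight minutes at ambient temperature.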
# FLuc counter: counter-screen for miR-21 project: firefly luciferase inhibitors or activators | 360,000 compounds, 6.9% hits | Potency, µM (titrated, usually from 57.5 µM), for the others: at the top dose activity change, negative = inhibition, most hits filed as inhibitors | purified FLuc, Km substrates, luminescence inhibition | AID 588342 | P08659;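 note: plate controls were vehicle for no effect and reference inhibitor for full effect; nearly all actives have a fitted effect of over 55% in size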
# Target sequence (P08659 whole entry, looked up): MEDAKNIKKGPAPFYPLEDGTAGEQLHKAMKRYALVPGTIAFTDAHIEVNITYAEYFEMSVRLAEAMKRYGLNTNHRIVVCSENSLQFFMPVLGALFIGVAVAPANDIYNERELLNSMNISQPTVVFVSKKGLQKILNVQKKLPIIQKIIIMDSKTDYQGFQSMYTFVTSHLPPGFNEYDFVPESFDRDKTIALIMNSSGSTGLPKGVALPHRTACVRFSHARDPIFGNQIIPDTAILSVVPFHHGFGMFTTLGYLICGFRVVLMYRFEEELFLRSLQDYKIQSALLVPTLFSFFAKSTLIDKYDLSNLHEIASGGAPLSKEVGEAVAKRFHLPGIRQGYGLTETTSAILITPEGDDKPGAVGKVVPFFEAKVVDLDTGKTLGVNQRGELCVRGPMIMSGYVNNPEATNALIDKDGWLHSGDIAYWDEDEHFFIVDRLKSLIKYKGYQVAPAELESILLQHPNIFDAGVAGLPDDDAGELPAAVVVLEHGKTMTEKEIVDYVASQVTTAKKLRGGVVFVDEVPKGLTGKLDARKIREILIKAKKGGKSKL
#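 Purified P. pyralis luciferase (10nM final) with 10uM D-luciferin and 10uM ATP (Km levels) in 50mM Tris acetate pH 7.5, 10mM Mg acetate, 0.01% Tween-20, 0.05% BSA; qHTS 6-point titration, ~60 µM downward; luminescence read.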
# Starred values were filed as active, the others as inactive; ? = inconclusive; nt = not tested or not shown; [ ] = remark or other dose. Calls come from the whole dose curve; as a rule, active = well fitted curve in the direction sought with a large enough effect; inconclusive = small, poorly fitted or top-dose-only effect, or another doubt; inactive = no such curve, though single readings can be large; an effect the other way counts as inactive or inconclusive. Potency is the fitted concentration of half-maximal effect.
SMILES,SMN2 splice up,Rab9 promoter act,ELG1 genotoxic,NPC1 prom act,Luc counter,FLuc counter
COc1ccc(C(=O)c2cc3cccc(OC)c3o2)cc1,14.1µM*,3.16µM*,?,3.16µM*,-9.2%,9.53µM*
CCC(=O)Nc1ccc(Br)cn1,nt,-8.3%,-2.8%,-3.3%,-1.9%,1.5%
COc1cccc2cc(NC(=O)C3CCCCC3)c(=O)oc12,?,1.78µM*,?,3.16µM*,2.4%,?
O=[N+]([O-])c1cccc(N=Cc2sc3ccccc3c2O)c1,9.1%,?,?,26.0%,-5.4%,?
Clc1cccc(N/N=C/c2ccc(N3CCOCC3)s2)c1,-5.4%,20.7%,-9.4%,-0.8%,1.4%,9.53µM*
Cc1cc(C)cc(C(=O)Nc2nc3ccccc3[nH]2)c1,nt,?,?,2.51µM*,nt,10.7µM*
Nc1c(O)ccc2c1C(=O)c1ccccc1C2=O,29.3%,1.8%,10.5%,14.4%,-10.2%,16.9µM*
O=C(Cn1cncn1)c1ccc(F)cc1F,nt,-2.5%,3.9%,-3.1%,-1.5%,11.9%
COc1ccc(C(=O)Nc2cccc(NC(=O)c3ccc(OC)c(OC)c3)n2)cc1OC,nt,7.3%,-2.7%,2.5%,nt,8.49µM*
O=C(N/N=C\c1cccnc1)c1ccc(Cl)cc1Cl,nt,1.8%,1.5%,0.4%,nt,?
Cn1c(=N)n(CC(=O)c2ccc(Br)s2)c2ccccc21,?,?,2.51µM*,8.6%,-6.3%,8.49µM*
CN(C(=O)CSc1nnc(Nc2ccccc2F)s1)C1CCS(=O)(=O)C1 (configuration not stated),nt,nt,2.1%,nt,nt,nt
Cc1ccc(-c2nnc(-c3cccc(Br)c3)o2)cc1,12.6µM*,?,8.2µM*,?,-2.6%,4.78µM*
O=C(CSc1nnc2scc(-c3ccccc3)n12)Nc1ccc(Cl)cc1,-5.7%,nt,nt,nt,nt,-1.3%
O=c1[nH]c2ccccc2nc1-c1ccc(Cl)cc1,nt,2.82µM*,?,?,nt,?
COc1ccc(NC(=O)Nc2ccc3oc(C)nc3c2)cc1,nt,?,?,29.6%,-1.9%,12µM*
Cc1c(-c2cc(C(=O)O)c3ccccc3n2)cnn1C,12.7%,-0.8%,-4.4%,-4.0%,1.4%,-19.1%
Oc1c(C2=NCCNC(C(F)(F)F)=C2)ccc2ccccc12,11.2µM*,2.24µM*,9.2µM*,2.82µM*,-2.8%,4.78µM*
CC(/C=C1\SC(=O)N(CCCC(=O)O)C1=O)=C\c1ccccc1,-76.4%,-30.5%[0.369 µM],-8.6%,-31.8%,-1.3%,5.36µM*
CCCN(CC(=O)Nc1cc(Cl)ccc1Cl)C(=O)/C=C/c1ccco1,-5.9%,11.9%,1.6%,-3.9%,6.1%,-1.6%
CCCNC(=O)C1CNc2ccccc2O1 (configuration not stated),24.3%,-1.3%,-0.3%,3.0%,-0.1%,-0.1%
COC(=O)[C@@]12CCCCN1[C@H](c1ccc(-c3cccc(Cl)c3)c(OC)c1)[C@H]1C(=O)N(C)C(=O)[C@H]12,nt,-2.9%,-7.6%,-7.8%,nt,1.2%
C=C1c2ccccc2NC(=O)N1c1ccc(OC)cc1,nt,-0.3%,8.5%,-4.6%,-8.9%,2.8%
CC1CCn2c(nc3cc(C(=O)NCCc4ccccc4)ccc32)C1 (configuration not stated),nt,nt,nt,nt,nt,9.53µM*
CC(=O)Nc1ccc(N)cc1,-1.4%,-3.2%,-0.6%,0.4%,nt,1.6%
SMILES,SMN2 splice up,Rab9 promoter act,ELG1 genotoxic,NPC1 prom act,Luc counter,FLuc counter
CCCCC(=O)N1CCCC(c2nc(-c3cccc(OC)c3)no2)C1 (configuration not stated),nt,?,14.1%,?,-6.0%,16.9µM*
Cc1ccnc(NC(=O)COc2ccc3c(c2)CCC3)c1,nt,2.51µM*,2.06µM*,3.16µM*,nt,0.213µM*
O=C1Oc2ccccc2C(=O)/C1=C\N1C(=O)N/C(=C\c2ccccc2O)C1=O,0.0%[9.22 µM],nt,nt,nt,-4.3%[7.66 µM],nt
Cn1c(-c2ccncc2)nc2ccccc21,nt,0.0%,7.3%,0.0%,nt,6.0%
COc1cccc(NC(=O)CSc2nc3ccccc3c(=O)n2C)c1,nt,-12.7%,-6.9%,-4.4%,nt,2.2%
Cc1ccc(NS(=O)(=O)c2c(C)[nH]c(C)c2C(=O)N2CCCCC2)c(Br)c1,nt,3.7%,-0.2%[9.26 µM],-3.7%,nt,1.1%
O=C1CCCN1CCCNc1nc2c(S(=O)(=O)c3ccc(Br)cc3)nnn2c2ccccc12,nt,-4.1%,4.5%,-3.3%,nt,1.2%
O=Cc1cc(N=Nc2ccccc2Cl)ccc1O,nt,2.24µM*,10.5%,2.51µM*,-1.2%,19µM*
O=C(CCNC(=O)c1ccccc1Cl)NC1=NCCS1,6.6%,1.0%,-1.3%,-2.8%,1.5%,0.1%
O=[N+]([O-])c1ccc(Cl)c(S(=O)(=O)Nc2ccc(-c3ccc(N4CCCC4)nn3)cc2)c1,nt,-2.7%,5.8%,-0.9%,nt,21.3µM*
CC(=O)Nc1cccc(C(=O)/C=C/c2ccc(/C=C/C(=O)c3cccc(NC(C)=O)c3)cc2)c1,-68.3%,-33.8%,-16.9%,-31.0%,0.6%,0.0%
Cc1ccccc1NC(=O)Cc1nnc(SCC(=O)NC2=NCCS2)n1C,nt,-3.4%,-1.6%,-5.2%,nt,5.8%
Cn1c(=O)[nH]c(=O)c2c1nc(SCCC(=O)O)n2Cc1cccc(Br)c1,nt,2.0%,2.3%,-3.0%,nt,2.6%
Cc1cc(CN(C)C(=O)c2cc(COc3ccc(F)cc3Cl)on2)n[nH]1,nt,?,?,23.8%,-1.5%,16.9µM*
CCOC(=O)N/N=C/c1ccccc1F,?,2.82µM*,27.8%,2.51µM*,-5.8%,?
CCCCCN(C(=O)CCC(=O)OCc1cc(C)ccc1C)c1c(N)n(CCCC)c(=O)[nH]c1=O,nt,6.0%,-1.0%,0.8%,nt,?
CN(/N=C/C=C/c1ccccc1)c1cc(=O)n(C)c(=O)[nH]1,9.6%,15.7%,-2.6%,10.6%,-0.4%,-19.2%
CCOc1cccc(/C=C(/C#N)c2nc3ccccc3[nH]2)c1OCC(=O)O,nt,0.2%,0.0%,-5.2%,nt,?

# Screening results deposited in PubChem BioAssay by National Center for Advancing Translational Sciences (NCATS).
